Experimental data published in PubChem BioAssay (NCI).
Where “and” joins values, the source holds several entries; their conditions need not be identical. Identical values can stand only once. Compounds without any hit were thinned out: in the full panel of roughly 83,000, 20% have a hit.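 Treatment: one concentration, 48 hours, 96-well format. Scoring: percent growth, with anything below 10 considered active.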 Calls of active or inactive are those of the source.

Key:
Test in all cases: NCI-60 one-dose screen, 48 h (100 = growth as untreated, 0 = no growth, -100 = all killed)
[1] = tested on: NCI-H226 lung; details: 10 µM
[2] = tested on: NCI-H322M lung; details: 10 µM
[3] = tested on: HOP-62 NSCLC; details: 10 µM
[4] = tested on: NCI-H460 lung; details: 10 µM
[5] = tested on: A549/ATCC NSCLC; details: 10 µM
[6] = tested on: 786-0 renal; details: 10 µM
[7] = tested on: DU-145 prostate; details: 10 µM
[8] = tested on: SF-268 CNS; details: 10 µM
[9] = tested on: SF-295 CNS; details: 10 µM
[10] = tested on: SF-539 CNS; details: 10 µM
[11] = tested on: HCT-15 colon; details: 10 µM
[12] = tested on: HT29 colon; details: 10 µM
[13] = tested on: SNB-75 CNS; details: 10 µM
[14] = tested on: SNB-19 CNS; details: 10 µM
[15] = tested on: U251 CNS; details: 10 µM
[16] = tested on: PC-3 prostate; details: 10 µM
[17] = tested on: EKVX NSCLC; details: 10 µM
[18] = tested on: UO-31 renal; details: 10 µM
[19] = tested on: ACHN renal; details: 10 µM
[20] = tested on: HL-60(TB) leukemia; details: 10 µM unless noted

SMILES | growth [1] | growth [2] | growth [3] | growth [4] | growth [5] | growth [6] | growth [7] | growth [8] | growth [9] | growth [10] | growth [11] | growth [12] | growth [13] | growth [14] | growth [15] | growth [16] | growth [17] | growth [18] | growth [19] | growth [20]
C[C@@H]1CCC/C=C/[C@H]2C[C@@H](O)C[C@@H]2[C@@H](O)/C=C/C(=O)O1 | 7.32% (active) | 6.35% (active) | 1.72% (active) | 18.2% (inactive) | 16.1% (inactive) | -31.4% (active) | 28.4% (inactive) | 17.6% (inactive) | 21.6% (inactive) | 31.7% (inactive) | 11.2% (inactive) | 0.531% (active) | 47% (inactive) | 30.2% (inactive) | 17.6% (inactive) | 19.5% (inactive) | 11.5% (inactive) | 6.57% (active) | 9.31% (active) | -22.7% (active)
NC1CCc2cc(O)c(O)cc2C1 (centres undefined) | 90.7% (inactive) | 98.6% (inactive) | 100% (inactive) | 87% (inactive) | 82.3% (inactive) | 84.7% (inactive) | 94.3% (inactive) | 104% (inactive) | 95% (inactive) | 94.8% (inactive) | 41.8% (inactive) | 39.7% (inactive) | 82.6% (inactive) | 98% (inactive) | 79.6% (inactive) | 76.1% (inactive) | 93.9% (inactive) | 85.1% (inactive) | 96.9% (inactive) | 32.9% (inactive)
CC1=C(CN(O)C(N)=O)C2=C(C)C3(CC3)[C@@](C)(O)C(=O)C2=C1 | -46.8% (active) | 5.16% (active) | -9% (active) | -11.2% (active) | -8.35% (active) | -5.47% (active) | -2.79% (active) | -14.7% (active) | -11.4% (active) | -46.1% (active) | 0.564% (active) | 0.349% (active) | -52.8% (active) | 16.2% (inactive) | 4.97% (active) | 2.36% (active) | -24.1% (active) | -31.8% (active) | -14.4% (active) | -28.2% (active)
N#Cc1c(-n2c(Br)c(Br)c3cc(Br)ccc32)[nH]c2c(Br)cc(Br)cc12 | -20.5% (active) | 0.977% (active) | -50.9% (active) | -2.03% (active) | 10.3% (inactive) | -19.1% (active) | 17% (inactive) | 9.61% (active) | -67% (active) | 6.25% (active) | -27% (active) | -15.1% (active) | -9.71% (active) | 15% (inactive) | 2.86% (active) | -8.16% (active) | 3.62% (active) | 1.66% (active) | 1.41% (active) | 1.07% (active)
CC1=C2C(=C[C@@](C)(COC(=O)c3ccc(S(=O)(=O)F)cc3)[C@@H]2O)C(=O)[C@](C)(O)C12CC2 | -24.4% (active) | -5.82% (active) | -17.7% (active) | -33.3% (active) | -11% (active) | -37.7% (active) | -20.4% (active) | -12% (active) | -5.19% (active) | -67.8% (active) | -20.2% (active) | -17.9% (active) | -51.6% (active) | 3.51% (active) | 1.04% (active) | -3.96% (active) | -4.53% (active) | -21.4% (active) | 0.0222% (active) | 
N#Cc1nc(-c2ccccc2)oc1N1CCC(S(=O)(=O)F)CC1 | 98.4% (inactive) | 115% (inactive) | 95.9% (inactive) | 106% (inactive) | 102% (inactive) | 81.5% (inactive) | 101% (inactive) | 92.3% (inactive) | 100% (inactive) | 91.1% (inactive) | 103% (inactive) | 102% (inactive) | 102% (inactive) | 98.6% (inactive) | 98.6% (inactive) | 99.3% (inactive) | 103% (inactive) | 86.7% (inactive) | 94.6% (inactive) | 98.6% (inactive)
CC1=C2C(=C[C@@](C)(COC(=O)c3ccc(S(=O)(=O)F)cc3)[C@@H]2OC(=O)c2ccc(S(=O)(=O)F)cc2)C(=O)[C@](C)(O)C12CC2 | -6.08% (active) | 9.18% (active) | -20.3% (active) | 0.279% (active) | 2.93% (active) | -44.2% (active) | 5.79% (active) | 2.06% (active) | 1.3% (active) | -4.86% (active) | 0.515% (active) | 2.13% (active) | -8.24% (active) | 21.5% (inactive) | -21.5% (active) | 16.2% (inactive) | 23.6% (inactive) | -13.7% (active) | -15.8% (active) | 8.8% (active)
CC1=C(CN(O)C(N)=O)C2=C(C)C3(CC3)[C@](C)(O)C(=O)C2=C1 | 105% (inactive) | 26.8% (inactive) | 11.4% (inactive) | 1.16% (active) | 0.401% (active) | 14.9% (inactive) | 10% (inactive) | 13.6% (inactive) | 0.35% (active) | -1.94% (active) | 1.38% (active) | 3.85% (active) | -22.2% (active) | 32.5% (inactive) | 23.8% (inactive) | 8.93% (active) | 8.16% (active) | -20.3% (active) | -5.65% (active) | -16.6% (active)
COC1[C@@H]2C[C@H]3C(C)(C)O[C@@](C/C=C(/C)C(=O)O)(C2=O)[C@]32Oc3c(CC=C(C)C)c4c(c(O)c3C(=O)[C@H]12)C=CC(C)(C)O4 (some centres undefined) | 23% (inactive) | -67% (active) | -24.8% (active) | -55.6% (active) | -20.3% (active) | -50.8% (active) | -97.2% (active) | -45.5% (active) | -55.2% (active) | -23% (active) | -43.1% (active) | -33.3% (active) | -24.3% (active) | -69.5% (active) | -91.1% (active) | -18.4% (active) | -46.5% (active) | -69.6% (active) | -71% (active) | -29.8% (active)
CC1=C2C(=C[C@@](C)(COS(C)(=O)=O)[C@@H]2O)C(=O)[C@](C)(O)C12CC2 | -15.3% (active) | 4.33% (active) | 0.685% (active) | 7.36% (active) | 11.3% (inactive) | 4.19% (active) | 9.22% (active) | 5.21% (active) | -2.13% (active) | -26.2% (active) | 3.8% (active) | 3.64% (active) | -74.6% (active) | 4.72% (active) | 7.54% (active) | 6.69% (active) | 4.37% (active) | -8.95% (active) | -0.611% (active) | -9.62% (active)
COc1cccc2c1cc([N+](=O)[O-])c1c(C(=O)O)cc3c(c12)OCO3 | 104% (inactive) | 115% (inactive) | 113% (inactive) | 105% (inactive) | 100% (inactive) | 109% (inactive) | 112% (inactive) | 108% (inactive) | 101% (inactive) | 106% (inactive) | 99.9% (inactive) | 0.133% (active) | 96.2% (inactive) | 102% (inactive) | 103% (inactive) | 95.6% (inactive) | 97% (inactive) | 85.1% (inactive) | 101% (inactive) | 105% (inactive)
CC1=C2C(=O)[C@](C)(CO)C=C2C(=O)[C@](C)(O)C12CC2 | 74.7% (inactive) | 61.6% (inactive) | 22% (inactive) | 5.34% (active) | 13.2% (inactive) | 5.58% (active) | 7.23% (active) | 10.5% (inactive) | 6.45% (active) | 4.6% (active) | -9.55% (active) | 2.57% (active) | 38.9% (inactive) | 60.2% (inactive) | 8.4% (active) | 21.6% (inactive) | 64.7% (inactive) | -20.7% (active) | -21.9% (active) | -21.6% (active)
CCC(C)[C@H]1C(=O)O[C@H](C(C)C)C(=O)N(C)[C@@H](C(C)C)C(=O)O[C@H](C(C)C)C(=O)N(C)[C@@H](C(C)C)C(=O)O[C@H](C(C)C)C(=O)N1C (some centres undefined) | 21.2% (inactive) | 14.3% (inactive) | 15% (inactive) | 7.94% (active) | 14.5% (inactive) | 20.9% (inactive) | 26.9% (inactive) | 21.9% (inactive) | 9.15% (active) | 19.1% (inactive) | 14.6% (inactive) | 9.91% (active) | 2.63% (active) | 21.6% (inactive) | 13.5% (inactive) | 12.2% (inactive) | 24% (inactive) | -10.8% (active) | 9.28% (active) | -48.8% (active)
CC1=C(CCC=NNC(N)=O)C2=C(C)C3(CC3)[C@@](C)(O)C(=O)C2=C1 | -41.6% (active) | -16.2% (active) | -55.2% (active) | -29.2% (active) | 4.54% (active) | -37.6% (active) | -9.85% (active) | -17.8% (active) | -6.5% (active) | -58.5% (active) | -16.6% (active) | -9.67% (active) | -63.9% (active) | 3.45% (active) | 4.6% (active) | 1.22% (active) | -12.8% (active) | -29.1% (active) | -10.3% (active) | 5.99% (active)
C/C=C/CC(C)C(O)[C@H](NC(=O)[C@@H]1CCCN1C(=O)C(C)(C)NC(=O)CCCCCCCCC)C(=O)NC(C)(C)C(=O)N[C@@H](CCC(N)=O)C(=O)N[C@H](CCC(N)=O)C(=O)NC(C)(C)C(=O)NC(C)(C)C(=O)N[C@@H](CCC(N)=O)C(=O)N[C@H](CC(C)C)C(=O)N[C@H](CO)CC(C)C (some centres undefined) | 24.6% (inactive) and -36.3% (active) | 39.9% (inactive) and -7.7% (active) | 20.7% (inactive) and -41.7% (active) | 17.1% (inactive) and -70% (active) | 49.3% (inactive) and 26.3% (inactive) | 14.2% (inactive) and -83.8% (active) | -71% (active) and -43.1% (active) | -14.2% (active) and -46.2% (active) | -20.9% (active) and -75.3% (active) | -33.1% (active) and -100% (active) | 4.12% (active) and 4.44% (active) | 4.29% (active) and 5.04% (active) | -15.2% (active) and -83.2% (active) | 14.5% (inactive) and -95.4% (active) | 0.668% (active) and -89.7% (active) | 15.8% (inactive) and -29.7% (active) | 22.6% (inactive) and -41.8% (active) | 39.7% (inactive) and -38.5% (active) | 43.7% (inactive) and -32% (active) | -52.1% (active) and -47.2% (active)
